In PubChem BioAssay AID1159580 (chemical genetic matrix, 2015):
Screen size: about 5,500 compounds; about 2,000 (36%) were called active. Not shown: some 18% with an inconclusive outcome. No stated cut-off is given here; in the data, active means normalized growth mostly below about 0.91 (no sharp cut-off); inconclusive means no clear call, values can overlap the other calls; inactive means mostly above about 0.92. This is one part of the list.

Experiment: chemical genetic growth profiling, strain panel (AID 1159580);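 further: tested at 20 µM; growth read once vehicle control cultures reached saturation at 30 °C; 1 = growth at the plate median or of vehicle wells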
Conditions: S. cerevisiae deletion strains, growth OD

Measured: normalized growth

O=C(O)[C@H]1/C(=C/CO)O[C@@H]2CC(=O)N21
inactive: locus YAL021C, strain ccr4, stronger effect = lower value 0.992 | locus YAL026C, strain drs2, stronger effect = lower value 0.991 | locus YAL030W, strain snc1, stronger effect = lower value 0.992 | locus YBL061C, strain skt5, stronger effect = lower value 0.955 | locus YBR009C, strain hhf1, stronger effect = lower value 1.01 | locus YBR023C, strain chs3, stronger effect = lower value 0.978 | locus YBR171W, strain sec66, stronger effect = lower value 0.983 | locus YBR231C, strain swc5, stronger effect = lower value 1.02 | locus YBR279W, strain paf1, stronger effect = lower value 0.976 | locus YCL011C, strain gbp2, stronger effect = lower value 1.02 | locus YCL016C, strain dcc1, stronger effect = lower value 0.972 | locus YCL069W, strain vba3, stronger effect = lower value 0.986 | locus YCR088W, strain abp1, stronger effect = lower value 0.986 | locus YDL005C, strain med2, stronger effect = lower value 0.971 | locus YDL040C, strain nat1, stronger effect = lower value 0.982 | locus YDR001C, strain nth1, stronger effect = lower value 0.981 | locus YDR069C, strain doa4, stronger effect = lower value 1.01 | locus YDR137W, strain rgp1, stronger effect = lower value 0.982 | locus YDR159W, strain sac3, stronger effect = lower value 0.97 | locus YDR195W, strain ref2 0.96 | locus YDR297W, strain sur2, stronger effect = lower value 1 | locus YDR334W, strain swr1, stronger effect = lower value 0.988 | locus YDR335W, strain msn5, stronger effect = lower value 0.976 | locus YDR392W, strain spt3, stronger effect = lower value 0.883 | locus YEL003W, strain gim4, stronger effect = lower value 1 | locus YEL037C, strain rad23, stronger effect = lower value 0.985 | locus YEL061C, strain CIN8 (second series), stronger effect = lower value 0.986 | locus YER015W, strain faa2, stronger effect = lower value 0.996 | locus YER016W, strain bim1, stronger effect = lower value 0.957 | locus YER111C, strain swi4, stronger effect = lower value 0.973 | locus YER155C, strain BEM2 (second series), stronger effect = lower value 0.999 | locus YFR010W, strain ubp6, stronger effect = lower value 1.02 | locus YGL167C, strain pmr1, stronger effect = lower value 0.986 | locus YGL173C, strain kem1, stronger effect = lower value 0.997 | locus YGL227W, strain vid30, stronger effect = lower value 0.971 | locus YGL240W, strain doc1, stronger effect = lower value 1.01 | locus YGL253W, strain hxk2, stronger effect = lower value 0.959 | locus YHR013C, strain ard1, stronger effect = lower value 0.957 | locus YHR027C, strain rpn1, stronger effect = lower value 0.992 | locus YHR030C, strain SLT2, stronger effect = lower value 0.964 | locus YHR079C, strain IRE1, stronger effect = lower value 0.959 | locus YHR142W, strain chs7, stronger effect = lower value 0.959 | locus YJL092W, strain hpr5, stronger effect = lower value 0.999 | locus YJL095W, strain BCK1 (second series), stronger effect = lower value 1 | locus YJL095W, strain BCK1, stronger effect = lower value 0.991 | locus YJL115W, strain asf1, stronger effect = lower value 0.983 | locus YJL129C, strain trk1, stronger effect = lower value 0.941 | locus YJL154C, strain vps35, stronger effect = lower value 0.982 | locus YJL164C, strain tpk1, stronger effect = lower value 0.993 | locus YJL166W, strain qcr8, stronger effect = lower value 1.03 | locus YJL187C, strain SWE1, stronger effect = lower value 0.995 | locus YJR066W, strain TOR1, stronger effect = lower value 0.936 | locus YKL160W, strain elf1, stronger effect = lower value 0.955 | locus YKR026C, strain gcn3, stronger effect = lower value 0.99 | locus YKR091W, strain srl3, stronger effect = lower value 0.986 | locus YLL001W, strain dnm1, stronger effect = lower value 0.984 | locus YLL026W, stronger effect = lower value 0.987 | locus YLL041C, strain sdh2, stronger effect = lower value 1.02 | locus YLR027C, strain aat2, stronger effect = lower value 1 | locus YLR113W, strain HOG1, stronger effect = lower value 0.974 | locus YLR221C, strain rsa3, stronger effect = lower value 1.01 | locus YLR258W, strain gsy2, stronger effect = lower value 1 | locus YLR262C, strain YPT6 (second series), stronger effect = lower value 1.02 | locus YLR320W, strain mms22, stronger effect = lower value 1.01 | locus YLR342W, strain FKS1, stronger effect = lower value 0.965 | locus YLR357W, strain rsc2, stronger effect = lower value 0.931 | locus YLR370C, strain arc18, stronger effect = lower value 0.972 | locus YLR384C, strain iki3, stronger effect = lower value 0.98 | locus YML120C, strain ndi1, stronger effect = lower value 0.997 | locus YMR058W, strain fet3, stronger effect = lower value 0.993 | locus YMR125W, strain sto1, stronger effect = lower value 0.954 | locus YMR129W, stronger effect = lower value 0.981 | locus YMR205C, strain PFK2, stronger effect = lower value 0.99 | locus YMR231W, strain pep5, stronger effect = lower value 0.983 | locus YNL071W, strain lat1, stronger effect = lower value 0.996 | locus YNL183C, strain NPR1, stronger effect = lower value 0.952 | locus YNL209W, strain ssb2, stronger effect = lower value 0.98 | locus YNL248C, strain rpa49, stronger effect = lower value 0.935 | locus YNL322C, strain KRE1 (second series), stronger effect = lower value 0.973 | locus YNR049C, strain mso1, stronger effect = lower value 0.972 | locus YOR001W, strain rrp6, stronger effect = lower value 1.03 | locus YOR070C, strain gyp1, stronger effect = lower value 0.994 | locus YOR080W, strain dia2, stronger effect = lower value 0.988 | locus YOR083W, strain WHI5, stronger effect = lower value 0.909 | locus YOR106W, strain vam3, stronger effect = lower value 0.952 | locus YOR231W, strain MKK1, stronger effect = lower value 0.987 | locus YOR265W, strain rbl2, stronger effect = lower value 0.993 | locus YOR270C, strain vph1, stronger effect = lower value 1 | locus YOR290C, strain snf2, stronger effect = lower value 0.986 | locus YPL051W, strain arl3, stronger effect = lower value 0.979 | locus YPL078C, strain atp4, stronger effect = lower value 0.967 | locus YPL106C, strain sse1, stronger effect = lower value 0.979 | locus YPL240C, strain hsp82, stronger effect = lower value 1.01 | locus YPL256C, strain CLN2, stronger effect = lower value 0.959

NC1CCc2cc(O)c(O)cc2C1 (centres undefined)
inactive: locus YAL013W, strain DEP1, stronger effect = lower value 0.978 | locus YAL040C, strain CLN3, stronger effect = lower value 1.01 | locus YCL061C, strain MRC1 (second series), stronger effect = lower value 1.01 | locus YDR150W, strain NUM1, stronger effect = lower value 1.01 | locus YDR363W, strain ESC2, stronger effect = lower value 0.979 | locus YER002W, strain NOP16, stronger effect = lower value 1.02 | locus YGR078C, strain PAC10, stronger effect = lower value 1.04 | locus YJR075W, strain HOC1, stronger effect = lower value 0.985 | locus YMR263W, strain SAP30, stronger effect = lower value 0.997 | locus YNL128W, strain TEP1, stronger effect = lower value 1.01 | locus YNL175C, strain NOP13, stronger effect = lower value 1.02 | locus YNL197C, strain WHI3, stronger effect = lower value 1.01 | locus YNL224C, strain SQS1, stronger effect = lower value 1.01 | locus YOR083W, strain WHI5 (second series), stronger effect = lower value 1.08 | locus YPL055C, strain LGE1, stronger effect = lower value 0.976
